# Values of other authors, collected in PubChem BioAssay AID977608 (Shanghai Institute of Organic Chemistry, 2013).
# Among all 4,300 compounds or so, about 4,300 (100%) were called active. Cut-off not given; nearly all actives show IC50 up to about 1400 µM. The set was probably picked from earlier hits. This is one part of the list.
# Assay: literature IC50 values for PDB complexes, PDB-derived complexes (AID 977608)
# Details: PDB protein-ligand complexes
structure (smiles),measurement,setting,value
O=C(COc1ccccc1[P+](O)(O)O)Nc1cccc(Cl)c1,IC50,"protein: 14-3-3 protein sigma, PDB entry 4dhq",32 µM (active)
COc1cccc(NC(=O)COc2ccccc2[P+](O)(O)O)c1,IC50,"protein: 14-3-3 protein sigma, PDB entry 4dho",118 µM (active)
COc1ccc(OC)c(NC(=O)COc2ccccc2[P+](O)(O)O)c1,IC50,"protein: 14-3-3 protein sigma, PDB entry 3t0m",116 µM (active)
O=C(COc1ccccc1[P+](O)(O)O)Nc1cccc(C(F)(F)F)c1,IC50,"protein: 14-3-3 protein sigma, PDB entry 4dhm",165 µM (active)
NC1=N[C@@]2(c3cc(NC(=O)c4ccc(F)cn4)ccc3F)COC[C@H]2CS1,IC50,"protein: Beta-secretase 1 BACE1, PDB entry 4x7i",0.0203 µM (active)
Cc1nc(-c2ccccn2)nc(N[C@H](Cc2ccccc2)C(N)=O)c1Cl,IC50,"protein: Methionine aminopeptidase 1, PDB entry 4iku",1.79 µM (active)
CCC(C)(C)c1nn(CCO)c2c1NC(c1ccc(-n3ccnc3C)cc1)CNC2=O (stereo not drawn),IC50,"protein: cGMP-dependent 3',5'-cyclic phosphodiesterase, PDB entry 4jib",0.045 µM (active)
CC(C)C[C@H](NC(=O)OCc1ccccc1)C(=O)N[C@@H](CC(C)C)C(=O)N[C@@H](CC(C)C)[C@@H](O)[C@H](C)CO,IC50,"protein: Proteasome subunit alpha CP, PDB entry 4no9",0.015 µM (active)
CC(C)C[C@H](NC(=O)OCc1ccccc1)C(=O)N[C@H](CO)C[C@@H]1CCNC1=O,IC50,"protein: 3C-like proteinase, PDB entry 4f49",0.82 µM (active)
same,IC50,"protein: Genome polyprotein, PDB entry 4dcd",1.77 µM (active)
COC(=O)N[C@@H](CC(C)C)C(=O)N[C@H](CO)C[C@@H]1CCNC1=O,IC50,"protein: 3C-like protease, PDB entry 3ur9",0.49 µM (active)
CC[C@H](C)[C@H](CO)[C@@H](O)C(=O)N[C@H]1C[C@H]1C[C@@H](CCc1ccccc1)NC(=O)[C@H](C)NC(=O)OCc1ccccc1,IC50,"protein: Proteasome, PDB entry 4j70",5.7 µM (active)
c1cc2c(cn1)cnc1sccc12,IC50,"protein: DUAL SPECIFICITY PROTEIN KINASE TTK, PDB entry 4bi2",94.1 µM (active)
c1cc2cnc3sccc3c2cn1,IC50,"protein: DUAL SPECIFICITY PROTEIN KINASE TTK, PDB entry 4bhz",53.5 µM (active)
c1cc2cnc3ccsc3c2cn1,IC50,"protein: DUAL SPECIFICITY PROTEIN KINASE TTK, PDB entry 4bi1",69.1 µM (active)
Cc1cccc2c1CCN(C(=O)[C@@H]1CCCC[C@@H]1C(=O)O)[C@@H]2CN1Cc2ccccc2C1=O,IC50,"protein: Kelch-like ECH-associated protein 1, keap1 kelch domain, PDB entry 4l7d",0.75 µM (active)
O=C(O)[C@H]1CCCC[C@H]1C(=O)N1CCc2ccccc2[C@H]1CN1Cc2ccccc2C1=O,IC50,"protein: Kelch-like ECH-associated protein 1, keap1 kelch domain, PDB entry 4n1b",1.1 µM (active)
Cn1c(=O)c(C(=O)NCC(=O)O)c(O)c2ccccc21,IC50,"protein: EGL NINE HOMOLOG 1, PDB entry 4bqw",0.033 µM (active)
CO[C@H]1CN(c2nc(-c3ncnn3C)c(C(=O)O)s2)CC[C@H]1NC(=O)c1[nH]c(C)c(Cl)c1Br,IC50,"protein: DNA GYRASE SUBUNIT B, PDB entry 4bae",0.003 µM (active)
Nc1ccc(CC(=O)OCCc2ccccc2)c(C=O)c1,IC50,"protein: RHOMBOID PROTEASE GLPG, PDB entry 3zeb",0.74 µM (active)
Cc1ccc(S(=O)(=O)Nc2ccc(Oc3ccccc3)cc2C(=O)O)cc1,IC50,"protein: Genome polyprotein, PDB entry 4j08",0.22 µM (active)
Cc1ccc(S(=O)(=O)Nc2cc(Oc3ccccc3)ccc2C(=O)O)cc1,IC50,"protein: Genome polyprotein, PDB entry 4j0a",0.16 µM (active)
N=C[C@@H]1CCCN1C(=O)CNC12C[C@@H]3C[C@@H](CC(O)(C3)C1)C2,IC50,"protein: Dipeptidyl peptidase 4, PDB entry 3w2t",0.0292 µM (active)
O=C(O)c1sc(-c2ccccc2)cc1N1C(=O)CC[C@@H]1C1CCCCC1,IC50,"protein: NS5B, PDB entry 4tn2",0.12 µM (active)
Cc1[nH]ncc1-c1ccccc1Cl,IC50,"protein: Adenylate cyclase type 10 hsolAC, PDB entry 4oyo",300 µM (active)
Cc1[nH]ncc1-c1ccc(F)cc1,IC50,"protein: Adenylate cyclase type 10 hsolAC, PDB entry 4oz2",1000 µM (active)
O=c1c2ccccc2oc2c(Cc3ccc(O)cc3)[nH]c(-c3cccs3)c12,IC50,"protein: cGMP-specific 3',5'-cyclic Phosphodiesterase-5 (PDE5), PDB entry 4md6",0.017 µM (active)
CC(=N)C[C@@H](c1ccccc1)[C@]12Nc3cc(C)c(C)cc3N(C[C@H](O)[C@H](O)[C@H](O)CO[P+](O)(O)O[P+](O)(O)OC[C@H]3O[C@@H](n4cnc5c(N)ncnc54)[C@H](O)[C@@H]3O)[C@@H]1NC(=O)NC2=O,IC50,"protein: LYSINE-SPECIFIC HISTONE DEMETHYLASE 1A, PDB entry 4uva",1.78 µM (active)
CCC(=N)C[C@@H](c1ccccc1)[C@]12Nc3cc(C)c(C)cc3N(C[C@H](O)[C@H](O)[C@H](O)CO[P+](O)(O)O[P+](O)(O)OC[C@H]3O[C@@H](n4cnc5c(N)ncnc54)[C@H](O)[C@@H]3O)[C@@H]1NC(=O)NC2=O,IC50,"protein: LYSINE-SPECIFIC HISTONE DEMETHYLASE 1A, PDB entry 4uv9",0.975 µM (active)
Cc1cc2c(cc1C)N([C@@](N)(CCc1ccccc1)c1ccccc1)C1C(=O)NC(=O)N=C1N2C[C@H](O)[C@H](O)[C@H](O)CO[P+](O)(O)O[P+](O)(O)OC[C@H]1O[C@@H](n2cnc3c(N)ncnc32)[C@H](O)[C@@H]1O (stereo partly drawn),IC50,"protein: LYSINE-SPECIFIC HISTONE DEMETHYLASE 1A, PDB entry 4uvc",0.131 µM (active)
Cc1cc2c(cc1C)N1[C@@](C)(N)CC(c3ccccc3)[C@]13C(=O)NC(=O)N[C@H]3N2C[C@H](O)[C@H](O)[C@H](O)CO[P+](O)(O)O[P+](O)(O)OC[C@H]1O[C@@H](n2cnc3c(N)ncnc32)[C@H](O)[C@@H]1O (stereo partly drawn),IC50,"protein: LYSINE-SPECIFIC HISTONE DEMETHYLASE 1A, PDB entry 4uvb",3.26 µM (active)
Cc1cc2c(cc1C)N(C[C@H](O)[C@H](O)[C@H](O)CO[P+](O)(O)O[P+](O)(O)OC[C@H]1O[C@@H](n3cnc4c(N)ncnc43)[C@H](O)[C@@H]1O)[C@@H]1NC(=O)NC(=O)[C@@]1([C@@H](CC(=N)Cc1ccccc1)c1ccccc1)N2,IC50,"protein: LYSINE-SPECIFIC HISTONE DEMETHYLASE 1A, PDB entry 4uv8",0.335 µM (active)
O=C(O)c1nc(-c2ccc3cccc(N=Nc4nc5ccccc5s4)c3c2)sc1CCCCc1ccccc1,IC50,"protein: BCL-2-LIKE PROTEIN 1, PDB entry 3zlo",0.0015 µM (active)
